Compounds without any hit were thinned out: in the full panel of roughly 79,000, 15% have a hit. The source made the active and inactive calls. No stated cut-off is given here; in the data, active means growth inhibition above about 70%; inactive means the rest.
Tests used:
[1] = NCI Yeast Anticancer Drug Screen. Data for the rad50 strain (AID 155);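 further: 0% = growth of vehicle-only cultures of the same strain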; settings: S. cerevisiae rad50 strain growth inhibition; at 50.0 µM; active compounds read high
Summary of the method: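 A DNA repair-deficient yeast mutant serves as the test organism; compound-induced growth inhibition is calculated against vehicle-treated cells.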

[2] = NCI Yeast Anticancer Drug Screen. Data for the mec2-1 strain (AID 157); settings: S. cerevisiae mec2-1 strain, at 50.0 µM, active compounds read high
Summary of the method: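 Compounds were applied to mec2-1 yeast cells. Their growth was then compared with that of vehicle-treated cultures to give growth inhibition.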

[3] = NCI Yeast Anticancer Drug Screen. Data for the sgs1 mgt1 strain (AID 161);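 further: 0% = growth of cultures given vehicle only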; settings: S. cerevisiae sgs1 mgt1 strain, at 50.0 µM, active compounds read high
Summary of the method: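 Yeast cells carrying a defined DNA-repair defect were exposed to test compounds. Growth inhibition was measured relative to vehicle-treated controls.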

[4] = NCI Yeast Anticancer Drug Screen. Data for the cln2 rad14 strain (AID 165);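 further: 0% = growth equal to vehicle treated cultures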; settings: S. cerevisiae cln2 rad14 strain, at 50.0 µM, active compounds read high
Summary of the method: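 Strain: cln2 rad14 yeast, altered in cell cycle control and DNA damage repair. Read-out: growth inhibition vs vehicle.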

[5] = NCI Yeast Anticancer Drug Screen. Data for the bub3 strain (AID 167); settings: S. cerevisiae bub3 mutant strain, at 50.0 µM, active compounds read high
Summary of the method: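 Inhibition values come from growth of compound-treated mutant yeast normalised to vehicle-treated controls.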

[6] = NCI Yeast Anticancer Drug Screen. Data for the mlh1 rad18 strain (AID 175); settings: S. cerevisiae mlh1 rad18 strain growth inhibition; at 50.0 µM; active compounds read high
Summary of the method: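 A repair-deficient yeast strain is exposed to test compound, and growth is scored relative to vehicle-treated controls.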

Measured: growth inhibition

Cc1cc(C)c(NC(=O)NC2CCCCC2)cc1C
inactive: [1] 3.95% | [2] -9.3% | [3] 4.15% | [4] -1.6% | [5] 10.2% | [6] 34.9%

Cn1c(=O)c(Br)cc2ccccc21
inactive: [1] 10.2% | [2] 13.9% | [3] 21.3% | [4] 8.45% | [5] 9.1% | [6] 33.5%

Nc1ccc(C(=O)Nc2nccs2)cc1
inactive: [1] 8.4% | [2] 12.6% | [3] 6.8% | [4] -19.8% | [5] 14.6% | [6] 4.75%

CSC(SC)=C(C(=O)c1ccc(Cl)cc1)n1c(=O)sc2cc(Br)ccc21
inactive: [1] -19% | [2] 2.45% | [3] 6.25% | [4] 0.25% | [5] 12.8% | [6] -20.4%

O=C1C=CC(=CC=C2C=CN(CCCCCCO)C=C2)C=C1
inactive: [1] 18.4% | [2] 6.05% | [3] 26.2% | [4] 13.8% | [5] 8.65% | [6] 16.1%

CC(NC(=O)CNP(=O)(c1ccccc1)c1ccccc1)C(=O)NC(Cc1ccccc1)C(=O)OCc1ccccc1 (stereo unspecified)
inactive: [1] 9.8% | [2] 4.3% | [3] 20.1% | [4] -4.5% | [5] -9.55% | [6] 30.1%

CC1CC(=O)Nc2ccccc2N1C(=O)C1CC1 (stereo unspecified)
inactive: [1] -8.15% | [2] -33.4% | [3] -2.75% | [4] 2.7% | [5] -11.6% | [6] -1.85%

c1ccc2c(c1)CCC/C2=N\OCC1CO1 (stereo unspecified)
inactive: [1] -7.5% | [2] -28.4% | [3] -35.2% | [4] -3.1% | [5] -33.1% | [6] 7.05%

Cc1cccc(N=Nc2c(-c3ccccc3)nn(C(N)=S)c2C)c1C
inactive: [1] -19.8% | [2] -30.4% | [3] -18.4% | [4] -221% | [5] -9.95% | [6] -7.75%

O=C1/C(=C/c2cccs2)CCc2ccccc21
inactive: [1] 20.6% | [2] -12.4% | [3] 6.05% | [4] -16.1% | [5] 9.7% | [6] 31.9%

c1ccc(P(=Nc2cccc(N=P(c3ccccc3)(c3ccccc3)c3ccccc3)c2)(c2ccccc2)c2ccccc2)cc1
inactive: [1] 0.95% | [2] 6.9% | [3] 28.2% | [4] -2.6% | [5] 0.05% | [6] 6.6%

COc1cc(N=Nc2cccc(S(=O)(=O)O)c2)ccc1NC(=O)c1ccc(C(=O)Nc2ccc(N=Nc3cccc(S(=O)(=O)O)c3)cc2OC)cc1
inactive: [1] 3.35% | [2] 17.4% | [3] 23% | [4] -8.2% | [5] -13.8% | [6] 21.2%

COc1ccc(/C=C/C(=O)c2cc(C(=O)O)c(OC)cc2OC)cc1OC
inactive: [1] 4% | [2] -6.45% | [3] 22.4% | [4] 14.2% | [5] 17.9% | [6] -20.8%

Cc1cc(C(=O)O)cc(C)c1N(C)Cc1cnc2nc(N)nc(N)c2n1
inactive: [1] 5.6% | [2] -11.8% | [3] 0.25% | [4] 20.7% | [5] 17.4% | [6] -5%

N#Cc1c(-c2ccccc2)cc(-c2ccc(Cl)cc2)[nH]c1=S
inactive: [1] 5.3% | [2] 8.2% | [3] -19.1% | [4] 20.5% | [5] 42.2% | [6] 4.65%

c1ccc(-c2cc[n+]3c4c2ccc2c(-c5ccccc5)cc[n+](c24)CC3)cc1
active: [1] 78.5% | [3] 89.6% | [4] 73.8% | [6] 87.2%
inactive: [2] 51.5% | [5] 25.8%

C1CC2CC1C13OC1C1(CC1)C1OC213 (stereo unspecified)
inactive: [1] -4.5% | [2] 11.6% | [3] -40.5% | [4] -28.4% | [5] -20.2% | [6] -45.5%

COC(CCCl)c1ccccc1 (stereo unspecified)
inactive: [1] 1.2% | [2] -21.2% | [3] -9.8% | [4] 8.25% | [5] -12.7% | [6] 6.9%

C#CC(OC(C)=O)C1OC(n2cnc3c(Cl)nc(Cl)nc32)C(OC(C)=O)C1OC(C)=O (stereo unspecified)
inactive: [1] 37.5% | [2] 2.45% | [3] 21.2% | [4] 17.9% | [5] 10.8% | [6] 24.4%

COc1ccc2nc3cc(Cl)ccc3c(C=O)c2c1
inactive: [1] -0.15% | [2] 7.65% | [3] 5.75% | [4] -35.8% | [5] -4.3% | [6] -2.25%

O=C(Nc1ccccc1)Nc1ccc2ccccc2c1
inactive: [1] -7.75% | [2] -0.2% | [3] 2.1% | [4] -22.2% | [5] 12.9% | [6] -10.9%

Cc1ccc(S(=O)(=O)c2ccc(C)cc2[N+](=O)[O-])c([N+](=O)[O-])c1
inactive: [1] -58.1% | [2] -52.1% | [3] -25.4% | [4] -6.2% | [5] -19.9% | [6] -44.6%

CC(C)(C[NH-])C[NH-].[Cl][Pt+2][Cl]
inactive: [1] -22.3% | [2] 13.3% | [3] 20.2% | [4] 18.6% | [5] 16.6%
active: [6] 87.7%

CC1(C)S[C@@H]2[C@H](NC(=O)C3(N)CCCCC3)C(=O)N2[C@H]1C(=O)O
inactive: [1] -11.8% | [2] -29.1% | [3] 7.85% | [4] -5.65% | [5] -59.6% | [6] -11.8%

COc1ccc(-c2c3c([nH]c(=S)c2C#N)CCC3)cc1
inactive: [1] 8.65% | [2] 4.5% | [3] 33% | [4] 22.7% | [5] 28.7% | [6] 34.4%

COc1ccc(-c2c(C#N)c(S)n(NS(=O)(=O)c3ccccc3)c(=O)c2C#N)cc1
inactive: [1] 16.8% | [2] 56.7% | [3] 43.7% | [4] -1.5% | [5] 34% | [6] 58%

COC(=O)C(O)(C(=O)OC)C1=C(N)C(=O)c2ccccc2C1=O
inactive: [1] 28.9% | [2] 17.1% | [3] 17.8% | [4] -5.4% | [5] 40.8% | [6] 28.3%

CN(C)C(=O)Sc1nnc(C(C)(C)C)o1
inactive: [1] -4.35% | [2] -5.9% | [3] -7.3% | [4] -23.4% | [5] 1.7% | [6] 4.2%

Nc1ncc([N+](=O)[O-])c(=O)[nH]1
inactive: [1] -29.9% | [2] -14.2% | [3] -1.35% | [4] -4.25% | [5] 0.55% | [6] 26.9%

O=C(O)CCc1c[nH]c2ccccc12
inactive: [1] 10.2% | [2] 1.15% | [3] 31.8% | [4] -55.4% | [5] -7.95% | [6] 18.5%

c1ccc(-c2ccccc2N=C2N=NN=N2)cc1
inactive: [1] -1% | [2] -6.9% | [3] 2.2% | [4] -16.4% | [5] -13.6% | [6] 6.55%

Nn1c(C23CC4CC(CC(C4)C2)C3)n[nH]c1=S
inactive: [1] 4.35% | [2] 5.65% | [3] 36.1% | [4] -6.85% | [5] 16.6% | [6] 28.1%

CC(O)(CCCCCl)c1nc2ccccc2s1 (stereo unspecified)
inactive: [1] 20.9% | [2] -8.05% | [3] 25.4% | [4] -0.8% | [5] 11.9% | [6] 17.1%

COc1ccc(C(=O)N/N=C/c2cccc3ccccc23)cc1
inactive: [1] -3% | [2] 36.5% | [3] 13% | [4] -23.1% | [5] 43.8% | [6] 33.6%

CC1(CCl)Nc2ccccc2C(=O)N1c1ccc(Cl)cc1 (stereo unspecified)
inactive: [1] -2.45% | [2] -13.9% | [3] 8.95% | [4] -2.05% | [5] 20.9% | [6] -0.5%

Nc1ccc(S(=O)(=O)NC2C(O)OC(CO)C(O)C2O)cc1 (stereo unspecified)
inactive: [1] 15.6% | [2] -16.2% | [3] 6.65% | [4] -21.6% | [5] 9.7% | [6] 28.4%

O=C(Nc1cc(NC(=O)n2nnc3ccccc32)c(Br)cc1Br)n1nnc2ccccc21
inactive: [1] 51.4% | [2] 25% | [3] 27.2% | [4] 24.2% | [5] 2.15% | [6] 27.8%

Cc1ccc(C(c2ccccc2)C(CC(=O)O)CC(=O)O)cc1 (stereo unspecified)
inactive: [1] 1.2% | [2] 20% | [3] 15% | [4] 6.45% | [5] 5.2% | [6] 15.9%

CCc1ccccc1NC(=O)/C=N/O
inactive: [1] -27.9% | [2] -24.1% | [3] -17.6% | [4] -7.3% | [5] -22.6% | [6] -11.2%

CN1CCCS/C1=C1/SC(=S)N(c2ccccc2)C1=O
inactive: [1] -16.8% | [2] 13.8% | [3] -5.85% | [4] -5.75% | [5] -28.1% | [6] -17.4%

COc1cccc(C(Nc2nncs2)Nc2nncs2)c1
inactive: [1] 3.1% | [2] -9.2% | [3] -8.45% | [4] 13.9% | [5] -20.3% | [6] 16.1%
